Here are results for 23 compounds from PubChem BioAssay (NCATS).

Structures are written as SMILES. Values without a mark were called inactive. Results filed as inconclusive are left out. Activity calls are given as the source filed them. The call rests on the fitted dose curve; in most records, active means well fitted curve in the direction sought with a large enough effect; inconclusive means small, poorly fitted or top-dose-only effect, or another doubt; inactive means no such curve, though single readings can be large; an effect the other way counts as inactive or inconclusive.

In assay [1] the test system is Zika virus NS2B-NS3 protease. Briefly: Primary screen GU AMC qHTS for Zika virus inhibitors (AID 1347154).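 Further: 0% = no-inhibitor control and -100% = no-enzyme control; nearly all actives have a fitted effect of over 70% in size.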 A digest of the protocol: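 Unlinked Zika NS2B hydrophilic domain/NS3 protease domain noncovalent complex (25 nM final) in 10 mM Tris-HCl pH 8.0, 0.01% Tween 20, with AMC peptide substrate. Fluorescence (ex 340, em 450 nm) change over 15 min, room temperature; percent inhibition fitted to 4-parameter Hill equation.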
(In general: In qHTS, concentration-response curves come from the screen itself.)

The nature of assay [2]: qHTS to identify inhibitors of the type 1 interferon - major histocompatibility complex class I in skeletal muscle: primary screen against the NCATS LOPAC collection (AID 1347405).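 Further: lytic HiBiT luminescence reporting HLA-B protein level.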 Further: potency means the concentration at half of the fitted maximal effect. On activity change, negative = inhibition: on the % scale 0 is the no-effect control and ±100 the full control effect. In short, it runs like this: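 Luminescence from HiBiT fused to endogenous HLA-B in CRISPR-engineered human myoblasts served as the read-out. Cells received 4.0 ng/ml IFN-beta plus compound (seven concentrations, 1:4.3 steps, highest 46 uM final) for 24 hrs before lytic detection.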

Assay [3] is described as follows: qHTS for inhibitors of adenylyl cyclases using a fission yeast platform: a pilot screen against the NCATS LOPAC library (AID 1347410).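 Further: plate controls were DMSO vehicle for no effect and DPI positive control for full effect.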 A digest of the protocol: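 Read-out: fbp1-GFP fluorescence by laser scanning cytometry (488 nm laser), a gain of signal when AC/cAMP-PKA signalling is inhibited. Strain CHP2027 expressing AC9, GNAS and PDE4D2; compounds at up to 57 µM; 18 h, 30C.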

Assay [4] addresses Protein phosphatase 1D (Homo sapiens) (UniProt O15297). In words: RapidFire Mass Spectrometry qHTS Assay for Modulators of WT P53-Induced Phosphatase 1 (WIP1) (AID 1347424).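 Further: amount of dephosphorylated VEPPL-S-QETFS peptide product formed by WIP1.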 Further: potency means the concentration at half of the fitted maximal effect.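 On activity change, negative = inhibition: series mostly up to about 63 µM; plate controls were DMSO wells for no effect and GSK830371 inhibitor control at 10 µM for full effect.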 In short, it runs like this:
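WIP1 (10 nM final) was preincubated 1 h at room temperature with compounds in Tris-HCl pH 7.5, 30 mM MgCl2, TCEP, EGTA, BSA; 2 uM VEPPL-pS-QETFS phosphopeptide was added for 5 min, quenched with formic acid, and dephosphorylated product quantified by RapidFire MS.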

Assay [5] has the same target. In words: Rhodamine-PBP qHTS Assay for Modulators of WT P53-Induced Phosphatase 1 (WIP1) (AID 1347425). Further: % of control where 0% means no effect. In short, it runs like this: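 Read-out: Rhodamine-PBP fluorescence (ex 525/em 598 nm) for released Pi, read each minute for 11 min after adding 10 uM VEPPL-pS-QETFS; signal taken as f1 minus pre-substrate f0. Enzyme 5 nM WIP1 with 1 hr room-temperature compound preincubation.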

The nature of assay [6]: Validation qHTS assay for inhibitors of Activation Induced Cytidine Deaminase (AID): UDG Counterscreen signal (AID 1347427). Further: 0% is about no effect. In short, it runs like this:
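Counterscreen read of UDG activity (2 U/mL, 4/3x) in the FRET deamination format with AID (1 uM, 4/3x), DJC20/DJC23 substrates (250 nM, 4x), 4 h at room temperature. NaOH stop, fluorescence at 560 ex/665 em.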

Assay [7] concerns the target Single-stranded DNA cytosine deaminase (Homo sapiens) (UniProt Q9GZX7). Briefly: Validation qHTS assay for inhibitors of Activation Induced Cytidine Deaminase (AID): AID signal (AID 1347429). Further: on the % scale 0 is the no-effect control and ±100 the full control effect. In short, it runs like this:
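Fluorescence at 540 nm excitation and 590 nm emission reports ssDNA cytosine deamination by AID, with UDG in the same well. Compound-treated reactions ran 4 hr at room temperature with DJC20/DJC23 substrate, followed by 30 min NaOH treatment.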

A short description of assay [8]: Primary qHTS for inhibitors of La Crosse Virus (LACV) - induced cell death in SH-SY5Y cells (AID 1508616).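 Further: top concentration of the series differs between compounds; 0% = infected DMSO wells and 100% = uninfected DMSO wells; higher means more rescue of cells from virus-induced death.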 In short, it runs like this: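 Protection against LACV-induced cell death is scored in SH-SY5Y cells exposed to compounds and virus (0.01 MOI) for 6 days. Data normalized to virus-infected DMSO wells and virus-free DMSO wells.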
Assay [9] is described as follows: qHTS to identify inhibitors of the type 1 interferon - major histocompatibility complex class I in skeletal muscle: primary screen against the NCATS Pharmaceutical Collection (AID 1347407).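 Further: luminescence of HiBiT knocked into endogenous HLA-B as interferon-induced MHC class I level.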 Further: potency means the concentration at half of the fitted maximal effect. On activity change, negative = inhibition: on the % scale 0 is the no-effect control and ±100 the full control effect. A digest of the protocol: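 HLA-B HiBiT myoblasts, dexamethasone-free growth medium + 4 ng/ml IFN-b; compounds pinned 1 h after seeding, […] from 46 uM; 24 h, 37 C, 5% CO2; lytic HiBiT detection, 10 min RT, luminescence.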

In assay [10] the target is Lysine-specific demethylase 5B (Homo sapiens) (UniProt Q9UGL1). In words: Optimization screen for KDM5B Histone Demethylases FDH coupled qHTS against the LOPAC library (AID 1347166). Further: 0% is about no effect. A digest of the protocol: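 KDM5BDeltaAP (200nM final) preincubated 10 min with compound, then 12.5uM H3K4Me3, 25uM a-ketoglutarate, ascorbate, Fe(II), NAD+ and FDH added; 50mM HEPES pH 7.5, 0.01% Tween-20. NADH fluorescence (340/450 nm) change over 30 min, room temperature.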
Sequence of Lysine-specific demethylase 5B (Homo sapiens) (Q9UGL1 whole entry, looked up): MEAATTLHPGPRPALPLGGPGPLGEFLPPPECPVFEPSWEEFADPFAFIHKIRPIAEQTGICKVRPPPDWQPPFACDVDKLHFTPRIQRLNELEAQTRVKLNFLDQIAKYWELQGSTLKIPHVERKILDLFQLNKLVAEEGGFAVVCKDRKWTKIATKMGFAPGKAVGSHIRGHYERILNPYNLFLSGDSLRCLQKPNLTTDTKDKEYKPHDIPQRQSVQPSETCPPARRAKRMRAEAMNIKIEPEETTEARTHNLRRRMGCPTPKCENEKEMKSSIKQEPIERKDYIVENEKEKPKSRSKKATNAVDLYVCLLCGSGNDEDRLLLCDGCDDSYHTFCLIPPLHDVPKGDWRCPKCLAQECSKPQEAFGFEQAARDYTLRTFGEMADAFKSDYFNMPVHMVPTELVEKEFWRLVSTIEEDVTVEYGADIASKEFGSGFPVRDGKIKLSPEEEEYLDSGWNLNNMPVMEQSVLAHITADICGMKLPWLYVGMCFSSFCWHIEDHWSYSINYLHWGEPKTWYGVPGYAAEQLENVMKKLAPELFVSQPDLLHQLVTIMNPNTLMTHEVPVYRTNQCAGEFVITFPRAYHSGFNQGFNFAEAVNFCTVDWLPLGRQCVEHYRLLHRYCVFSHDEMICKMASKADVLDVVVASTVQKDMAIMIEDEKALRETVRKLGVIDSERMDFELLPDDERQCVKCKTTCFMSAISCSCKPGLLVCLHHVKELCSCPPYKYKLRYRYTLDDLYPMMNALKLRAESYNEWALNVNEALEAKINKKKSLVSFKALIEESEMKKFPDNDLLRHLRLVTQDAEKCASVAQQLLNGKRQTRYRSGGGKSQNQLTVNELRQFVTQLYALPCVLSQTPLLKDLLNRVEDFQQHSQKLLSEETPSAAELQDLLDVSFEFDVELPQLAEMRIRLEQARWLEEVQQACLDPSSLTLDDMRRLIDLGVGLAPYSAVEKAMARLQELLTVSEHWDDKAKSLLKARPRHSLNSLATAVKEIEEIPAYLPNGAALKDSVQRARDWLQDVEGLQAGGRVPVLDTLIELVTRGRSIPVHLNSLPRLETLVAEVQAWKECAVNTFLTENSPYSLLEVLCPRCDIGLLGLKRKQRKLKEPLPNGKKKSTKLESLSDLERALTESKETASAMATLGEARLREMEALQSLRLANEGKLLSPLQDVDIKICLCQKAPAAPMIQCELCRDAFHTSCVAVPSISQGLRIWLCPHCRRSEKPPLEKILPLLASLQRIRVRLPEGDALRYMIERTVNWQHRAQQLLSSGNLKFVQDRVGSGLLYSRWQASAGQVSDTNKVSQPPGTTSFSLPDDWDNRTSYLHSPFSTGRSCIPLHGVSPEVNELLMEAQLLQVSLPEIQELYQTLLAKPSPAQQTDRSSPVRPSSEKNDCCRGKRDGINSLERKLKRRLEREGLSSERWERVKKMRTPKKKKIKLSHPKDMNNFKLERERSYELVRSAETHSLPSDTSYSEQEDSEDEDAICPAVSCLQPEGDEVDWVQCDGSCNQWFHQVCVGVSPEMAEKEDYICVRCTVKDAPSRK

Sequence of Single-stranded DNA cytosine deaminase (Homo sapiens) (Q9GZX7 whole entry, looked up): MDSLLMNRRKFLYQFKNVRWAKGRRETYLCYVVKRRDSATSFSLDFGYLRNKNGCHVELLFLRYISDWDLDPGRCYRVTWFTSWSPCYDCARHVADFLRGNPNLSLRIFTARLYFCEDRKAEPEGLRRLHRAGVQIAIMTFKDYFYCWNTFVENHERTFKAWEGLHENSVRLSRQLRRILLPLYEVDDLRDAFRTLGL
Sequence of Protein phosphatase 1D (Homo sapiens) (O15297 whole entry, looked up): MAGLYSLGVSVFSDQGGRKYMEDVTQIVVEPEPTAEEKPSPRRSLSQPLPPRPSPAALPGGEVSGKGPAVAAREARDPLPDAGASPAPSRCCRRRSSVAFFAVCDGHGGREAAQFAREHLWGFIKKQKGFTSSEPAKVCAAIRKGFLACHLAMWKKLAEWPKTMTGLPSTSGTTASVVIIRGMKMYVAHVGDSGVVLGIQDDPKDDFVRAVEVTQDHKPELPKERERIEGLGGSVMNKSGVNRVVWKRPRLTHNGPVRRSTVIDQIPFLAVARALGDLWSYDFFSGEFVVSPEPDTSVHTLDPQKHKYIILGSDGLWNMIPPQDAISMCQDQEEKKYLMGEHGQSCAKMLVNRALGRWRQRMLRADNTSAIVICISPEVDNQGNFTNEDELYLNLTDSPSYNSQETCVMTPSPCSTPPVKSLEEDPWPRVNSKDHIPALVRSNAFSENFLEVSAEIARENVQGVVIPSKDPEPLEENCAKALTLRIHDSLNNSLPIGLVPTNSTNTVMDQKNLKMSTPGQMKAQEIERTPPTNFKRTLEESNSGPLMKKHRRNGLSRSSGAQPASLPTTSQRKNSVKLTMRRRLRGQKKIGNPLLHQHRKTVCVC

As for `COCCCC/C(=N\OCCN)c1ccc(C(F)(F)F)cc1`, the outcome in [1], in assay [3], in assay [5] and in [6] was inactive. The Potency result in assay [2], in assay [4], in assay [7] and in [8] was “inactive” throughout.
On to `CCN(CC)CCCN(c1ccccc1)C1Cc2ccccc2C1`, for which the compound was called inactive in assay [1], in assay [3], in assay [5] and in assay [6]. Moreover, the Potency result in assay [2], in assay [9], in assay [4], in assay [7] and in [8] was “inactive” each time.
Regarding `C[C@H](CS)C(=O)N1CCC[C@H]1C(=O)O`, the call in assay [1], in assay [3] and in assay [5] was inactive. In addition, the Potency result in assay [4] and in assay [8] was “inactive” throughout.
For the compound `CN1CCN(CC(=O)N2c3ccccc3C(=O)Nc3cccnc32)CC1`, the result in assay [1], in assay [3] and in assay [6] was inactive. The Potency entry in assay [2], in [7] and in assay [8] was “inactive” each time. Besides, the activity change, negative = inhibition in [9] was -1.82% [at 3.83 µM]; in assay [4], -2.97% [at 6.17 µM]; in assay [5], 8.19% [at 4.81 µM].
For the compound `CCCCOCCOCCOCc1cc2c(cc1CCC)OCO2`, the compound was classed as inactive in assay [1] and in [5]. The Potency entry in assay [9], in assay [4] and in [8] was “inactive” in each case.
Regarding `C[n+]1cc2c3c(ccc2c2ccc4cc5c(cc4c21)OCO5)OCO3`, the compound was classed as inactive in assay [1], in [3] and in assay [5]. Besides, the Potency in assay [2] was 1.78 µM (active). Moreover, the Potency result in assay [4] was “inactive”.
As for `O=C1NCN(c2ccccc2)C12CCN(CCCC(c1ccc(F)cc1)c1ccc(F)cc1)CC2`, the Potency in assay [9] was 18.7 µM (active). Moreover, the outcome in [3], in assay [5] and in assay [6] was inactive. Also, the Potency result in [4], in assay [7] and in [8] was “inactive” in each case.
With `Cc1ccc(Cl)c(Nc2ccccc2C(=O)O)c1Cl`, the call in assay [1], in [3] and in assay [6] was inactive. Moreover, the Potency result in assay [2], in [9], in assay [7] and in assay [8] was “inactive” in each case. Further, in assay [4], the Potency is 17.8 µM (active).
Regarding `CN(C)CCCN1c2ccccc2Sc2ccc(C(F)(F)F)cc21`, the outcome in assay [1], in [3], in assay [5] and in assay [6] was inactive. For the same compound, the Potency result in assay [9], in assay [4], in assay [7] and in assay [8] was “inactive” in each case.
Take `CC(C(=O)O)c1ccc(CC2CCCC2=O)cc1` (configuration not stated): the call in assay [1], in assay [3], in [5] and in assay [6] was inactive. Further, the Potency result in [2], in assay [9], in assay [4], in assay [7] and in [8] was “inactive” throughout.
For the compound `CCOC(=O)C1=C(C)NC(C)=C(C(=O)OC)C1c1cccc(Cl)c1Cl` (configuration not stated), in assay [3], the compound was called inactive. Further, the Potency result in assay [4] and in assay [8] was “inactive” each time.
Consider `NC(N)=NC(=O)Cc1c(Cl)cccc1Cl`, for which the result in [1], in assay [3], in assay [5] and in [6] was inactive. The Potency entry in assay [2], in assay [9], in assay [4], in [7] and in assay [8] was “inactive” throughout.
Turning to `NS(=O)(=O)c1cc2c(cc1Cl)NC(C1CC3C=CC1C3)NS2(=O)=O` (configuration not stated), the compound was classed as inactive in assay [1], in assay [3], in assay [5] and in [6]. Also, the Potency result in assay [2], in assay [9], in assay [4], in assay [7] and in assay [8] was “inactive” in each case.
As to `N[C@@H](COP(=O)(O)O)C(=O)O`, the compound was called inactive in assay [1], in assay [3] and in assay [6]. For the same compound, the Potency entry in [2], in assay [9], in assay [4], in assay [7] and in [8] was “inactive” each time.
With `OC(CCN1CCCCC1)(c1ccccc1)C1CCCCC1` (configuration not stated), the Potency result in assay [2], in assay [9], in assay [4], in assay [7] and in [8] was “inactive” throughout. The result in assay [3], in [5] and in [6] was inactive.
As for `COC(=O)C1=C(C)NC(C)=C(C(=O)OCCN(C)Cc2ccccc2)C1c1cccc([N+](=O)[O-])c1` (configuration not stated), the outcome in [1], in [3] and in [6] was inactive. Also, the Potency result in [9], in [4], in assay [7] and in assay [8] was “inactive” in each case.
Take `CN(C(=O)CCCOc1ccc2[nH]c(=O)ccc2c1)C1CCCCC1`: the Potency entry in assay [2], in [9], in assay [4], in [7] and in [8] was “inactive” in each case. The outcome in assay [3], in assay [5] and in assay [6] was inactive.
In the case of `CCCC(C(=O)OCCN(CC)CC)(c1ccccc1)c1ccccc1`, the compound was classed as inactive in [1], in [3], in assay [5] and in [6]. For the same compound, the Potency entry in [9], in assay [4], in assay [7] and in assay [8] was “inactive” throughout.
On to `COC(=O)[C@@H](N)Cc1ccc(O)c(O)c1`, for which the Potency entry in assay [2], in assay [9], in [4], in assay [7] and in assay [8] was “inactive” throughout. The call in assay [3], in assay [5] and in assay [6] was inactive.
For the compound `CC(C)(C)c1ccc(C(=O)CCCN2CCC(OC(c3ccccc3)c3ccccc3)CC2)cc1`, the Potency entry in assay [9], in assay [4], in assay [7] and in assay [8] was “inactive” in each case. Besides, the outcome in assay [3], in [5] and in assay [6] was inactive.
Consider `Cc1nc2ccccn2c(=O)c1CCN1CCC(C(=O)c2ccc(F)cc2)CC1`, for which the call in assay [1], in assay [3], in [5] and in assay [6] was inactive. Further, the Potency result in assay [2], in [9], in assay [4], in [7] and in assay [8] was “inactive” throughout.
As to `COC(=O)C1=C(C)NC(C)=C(C(=O)OC(C)(C)CN(C)CCC(c2ccccc2)c2ccccc2)C1c1cccc([N+](=O)[O-])c1` (configuration not stated), the Potency entry in assay [10], in [4], in assay [7] and in assay [8] was “inactive” in each case. Moreover, the compound was called inactive in assay [3], in assay [5] and in assay [6].
For the compound `CCCCCN(CCCCC)C(=O)C(CCC(=O)O)NC(=O)c1ccc(Cl)c(Cl)c1` (configuration not stated), the outcome in assay [1], in assay [3] and in [6] was inactive. Further, the Potency entry in [2], in assay [9], in assay [4], in assay [7] and in assay [8] was “inactive” in each case.
